Test results: PubChem BioAssay (Tox21)
Results filed as inconclusive are left out. Calls of active or inactive are those of the source. Calls come from the whole dose curve.

Tests used:
[1] = biological target: Acetylcholinesterase (Homo sapiens) (UniProt P22303); experiment: Acetylcholinesterase (AChE) small molecule antagonists: colormetric cell-based qHTS assay (AID 1347395); note: nearly all actives have a fitted effect of over 30% in size; note: potency is the fitted concentration of half-maximal effect
How it was run: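 Colorimetric readout: DTNB quantifies thiocholine from acetylthiocholine hydrolysed by endogenous AChE of SH-SY5Y cells (2,000/well, plated overnight). Compound pretreatment 30 min, substrate incubation 90 min, both 37 C.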

[2] = biological target: Acetylcholinesterase (Homo sapiens) (UniProt P22303); experiment: Acetylcholinesterase (AChE) small molecule antagonists: enzyme-based qHTS assay (AID 1347397); settings: Potency: AChE enzyme activity inhibition; outcome: AChE enzyme activity inhibition; note: nearly all actives have a fitted effect of over 55% in size
How it was run: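 Colorimetric DTNB readout of acetylthiocholine hydrolysis, 10 min at room temperature, after 30 min room-temperature exposure of 50 mU/mL recombinant human enzyme to compound; DMSO vehicle control.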

[3] = biological target: Acetylcholinesterase (Homo sapiens) (UniProt P22303); experiment: Acetylcholinesterase (AChE) small molecule antagonists: fluorescence cell-based qHTS assay (AID 1347398); settings: Potency: AChE activity; outcome: AChE activity; note: nearly all actives have a fitted effect of over 50% in size; note: potency is the fitted concentration of half-maximal effect
How it was run: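 Cellular AChE activity read as thiocholine from acetylthiocholine hydrolysis, detected by Thiolite Green fluorescence at 490/520 nm after 40 min at room temperature. Compounds were pre-incubated 30 min at 37 C on adherent SH-SY5Y cells.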

[4] = biological target: Acetylcholinesterase (Homo sapiens) (UniProt P22303); experiment: Acetylcholinesterase (AChE) small molecule antagonists: enzyme-based qHTS assay with human liver microsomes (AID 1347399); settings: Potency: qHTS inhibition; outcome: qHTS inhibition; note: nearly all actives have a fitted effect of over 60% in size
How it was run: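 Recombinant human AChE (50 mU/mL in the enzyme mix) and human liver microsomes (0.25 mg/mL final) were preincubated with compound and NADPH (0.25 mg/mL final) for 30 min at 37 C. Acetylthiocholine/DTNB was then added; thiocholine was read colorimetrically after 10 min at room temperature.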
% is set by controls: 0 for no effect and ±100 for the full control effect.

Chain of Acetylcholinesterase (Homo sapiens) (P22303 whole entry, looked up): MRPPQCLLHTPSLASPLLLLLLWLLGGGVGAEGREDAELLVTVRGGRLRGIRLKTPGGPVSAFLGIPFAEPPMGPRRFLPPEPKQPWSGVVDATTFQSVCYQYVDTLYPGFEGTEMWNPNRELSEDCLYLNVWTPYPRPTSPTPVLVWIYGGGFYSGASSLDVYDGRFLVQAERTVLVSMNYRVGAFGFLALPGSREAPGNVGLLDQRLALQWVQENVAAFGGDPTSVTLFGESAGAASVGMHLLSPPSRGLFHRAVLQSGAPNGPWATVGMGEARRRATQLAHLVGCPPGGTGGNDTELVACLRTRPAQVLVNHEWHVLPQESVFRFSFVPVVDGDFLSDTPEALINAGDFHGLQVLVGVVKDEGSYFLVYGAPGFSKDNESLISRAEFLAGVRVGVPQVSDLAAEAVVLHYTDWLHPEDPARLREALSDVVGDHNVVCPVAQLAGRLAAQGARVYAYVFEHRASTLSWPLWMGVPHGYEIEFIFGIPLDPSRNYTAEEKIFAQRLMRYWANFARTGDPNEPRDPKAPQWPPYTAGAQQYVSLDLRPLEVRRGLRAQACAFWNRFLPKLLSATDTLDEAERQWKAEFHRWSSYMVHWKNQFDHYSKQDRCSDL

O=[N+]([O-])c1cc(C2CCCCC2)c(O)c([N+](=O)[O-])c1
inactive: Potency [1] | Potency [2] | Potency [3] | Potency [4]

Cc1c(C)c2c(c(C)c1OC(=O)c1cccnc1)CC[C@@](C)(CCC[C@H](C)CCC[C@H](C)CCCC(C)C)O2
inactive: Potency [1] | Potency [2] | Potency [3] | Potency [4]

O=C(O)c1ccc[n+]([O-])c1
inactive: Potency [1] | Potency [2] | Potency [3] | Potency [4]

C=C(C)C(=O)OCC(O)CO (stereo not given)
inactive: Potency [1] | Potency [2] | Potency [3] | Potency [4]

Nc1ccccc1Nc1ccccc1
inactive: Potency [1] | Potency [2] | Potency [3] | Potency [4]

Oc1cccc2[nH]ccc12
inactive: Potency [1] | Potency [2] | Potency [3] | Potency [4]

Nc1ccc2cc3ccccc3cc2c1
inactive: Potency [1] | Potency [2] | Potency [3] | Potency [4]

CCCCOC(=O)CC(CC(=O)OCCCC)(OC(C)=O)C(=O)OCCCC
inactive: Potency [1] | Potency [2] | Potency [3] | Potency [4]

CC(c1cc(C(C)(C)C)cc(C(C)(C)C)c1O)c1cc(C(C)(C)C)cc(C(C)(C)C)c1O
inactive: Potency [1] | Potency [2] | Potency [3] | Potency [4]

CC(C)C(=O)OC(=O)C(C)C
inactive: Potency [1] | Potency [2] | Potency [3] | Potency [4]

CCOC(=O)[C@H](O)[C@@H](O)C(=O)OCC
inactive: Potency [1] | Potency [2] | Potency [3] | Potency [4]

CCCC(=O)O
inactive: Potency [1] | Potency [2] | Potency [3] | Potency [4]

Cc1ccc(C)c(C)c1
inactive: Potency [1] | Potency [2] | Potency [3] | Potency [4]

CO[C@]1(NC(=O)CSC(F)F)C(=O)N2C(C(=O)O)=C(CSc3nnnn3CCO)CO[C@H]21
inactive: Potency [1] | Potency [2] | Potency [3] | Potency [4]

O=C(c1ccccc1)c1ccc(O)cc1
inactive: Potency [1] | Potency [2] | Potency [3] | Potency [4]

CC(C)c1ccc(C(=O)N=C(N)N)cc1S(C)(=O)=O
inactive: outcome [1] | outcome [2] | outcome [3] | outcome [4]

CC(NCCC(c1ccccc1)c1ccccc1)c1ccccc1 (stereo not given)
inactive: Potency [1] | Potency [2] | Potency [3] | Potency [4]

CCOC(=O)C1=C[C@]2(CC)CCCN3CCc4c(n1c1ccccc41)[C@@H]32
inactive: Potency [1] | Potency [2] | Potency [3] | Potency [4]

CC(C)=CC=O
inactive: Potency [1] | Potency [2] | Potency [3] | Potency [4]

COP(=O)(OC)OC(c1ccc(Cl)cc1)P(=O)(OC)OC (stereo not given)
inactive: Potency [1] | Potency [2] | Potency [3] | Potency [4]

FC(F)(F)C(Cl)Br (stereo not given)
inactive: Potency [1] | Potency [2] | Potency [3] | Potency [4]

CCC(=O)OC/C=C/c1ccccc1
inactive: Potency [1] | Potency [2] | Potency [3] | Potency [4]

CC(CN(C)C)C(C)(O)Cc1ccc(Cl)cc1 (stereo not given)
inactive: Potency [1] | Potency [2] | Potency [3] | Potency [4]

Cc1noc(NS(=O)(=O)c2ccc(N)cc2)c1C
inactive: Potency [1] | Potency [2] | Potency [3] | Potency [4]

O=C1C(c2[nH]c3ccccc3c2O)=Nc2ccccc21
inactive: Potency [1] | Potency [2] | Potency [3] | Potency [4]

COC(=O)c1ccc(C(=O)OC)c(C(=O)OC)c1
inactive: Potency [1] | Potency [2] | Potency [3] | Potency [4]

O=S(=O)(O)CCCN1CCOCC1
inactive: Potency [1] | Potency [2] | Potency [3] | Potency [4]

O=C(O)c1ccc(-n2nc(-c3ccccc3O)nc2-c2ccccc2O)cc1
inactive: Potency [1] | Potency [2] | Potency [3] | Potency [4]

CCc1cc(Cc2cc(CC)cc(C(C)(C)C)c2O)c(O)c(C(C)(C)C)c1
inactive: Potency [1] | Potency [2] | Potency [3] | Potency [4]

Nc1ccc(S(=O)(=O)Nc2ccnn2-c2ccccc2)cc1
inactive: activity, negative = inhibition [1] -0.528% [at 23.6 µM] | activity change, negative = inhibition [2] -0.415% [at 23.6 µM] | activity change, negative = inhibition [3] 5.71% [at 23.8 µM] | activity change, negative = inhibition [4] -0.674% [at 23.6 µM]

O=C(c1ccc2c(c1)C(=O)OC2=O)c1ccc2c(c1)C(=O)OC2=O
inactive: Potency [1] | Potency [2] | Potency [3] | Potency [4]

CN1Cc2c(N)cccc2C(c2ccccc2)C1 (stereo not given)
inactive: Potency [1] | Potency [2] | Potency [3] | Potency [4]

Cc1ccc(S(=O)(=O)NC(=O)NC2CCCCC2)cc1
inactive: Potency [1] | Potency [2] | Potency [3] | Potency [4]

CNS(=O)(=O)c1cc(C(=O)N2CCC(CCN3C4CCC3CC(n3c(C)nc5ccccc53)C4)(c3cccc(F)c3)CC2)c(Cl)cc1F (stereo not given)
inactive: Potency [2] | Potency [4]
active: Potency [1] 8.94 µM | Potency [3] 7.96 µM

CCOC(=O)NNc1ccc(N(CC)CC(C)O)nn1 (stereo not given)
inactive: Potency [1] | Potency [2] | Potency [3] | Potency [4]

Cc1oc(C)c(C(=O)Nc2ccccc2)c1C
inactive: Potency [1] | Potency [2] | Potency [3] | Potency [4]

Cc1cccc(N)n1
inactive: Potency [1] | Potency [2] | Potency [3] | Potency [4]

C=CC(=O)OCC(CO)(COCC(COC(=O)C=C)(COC(=O)C=C)COC(=O)C=C)COC(=O)C=C
inactive: Potency [1] | Potency [2] | Potency [3] | Potency [4]

CC(C)OC(=O)C(O)(CC(=O)O)CC(=O)O
inactive: Potency [1] | Potency [2] | Potency [3] | Potency [4]

C1COCCN1
inactive: Potency [1] | Potency [2] | Potency [3] | Potency [4]

Cc1cc(O)cc2c1O[C@](C)(CCC[C@H](C)CCC[C@H](C)CCCC(C)C)CC2
inactive: Potency [1] | Potency [2] | Potency [3] | Potency [4]

C=CC(O)CCCCC (stereo not given)
inactive: Potency [1] | Potency [2] | Potency [3] | Potency [4]

NCCCOCCOCCOCCCN
inactive: Potency [1] | Potency [2] | Potency [3] | Potency [4]

C=CCNc1nc(NCC=C)nc(N2CCN(C(c3ccc(F)cc3)c3ccc(F)cc3)CC2)n1
inactive: outcome [1] | outcome [2] | outcome [3] | outcome [4]

COCCOC(=O)CC#N
inactive: Potency [1] | Potency [2] | Potency [3] | Potency [4]

Nc1ccc(O)cc1
inactive: Potency [1] | Potency [2] | Potency [3] | Potency [4]

CCCCCCCOC(C)=O
inactive: Potency [1] | Potency [2] | Potency [3] | Potency [4]

Cc1ccc(C(=O)O)cc1[N+](=O)[O-]
inactive: Potency [1] | Potency [2] | Potency [3] | Potency [4]

CC(C)(N=C=O)c1cccc(C(C)(C)N=C=O)c1
inactive: Potency [1] | Potency [2] | Potency [3] | Potency [4]

CC(C)OC(=O)c1cc(C(=O)OC(C)C)cc([N+](=O)[O-])c1
inactive: Potency [1] | Potency [2] | Potency [3] | Potency [4]

[O-][N+](=Nc1ccccc1)c1ccccc1
inactive: Potency [1] | Potency [2] | Potency [3] | Potency [4]

OC[C@H](Cc1cccc(O)c1)[C@H](CO)Cc1cccc(O)c1
inactive: Potency [1] | Potency [2] | Potency [3] | Potency [4]

CCCCCCCCCCCC[N+](C)(C)CCCS(=O)(=O)[O-]
inactive: Potency [1] | Potency [2] | Potency [3] | Potency [4]

CC[N+](CC)(CC(=O)Nc1c(C)cccc1C)Cc1ccccc1 (tested in a mixture with another compound)
inactive: Potency [1] | Potency [2] | Potency [3] | Potency [4]

C[C@@H](O[C@H]1OCCN(Cc2n[nH]c(=O)[nH]2)[C@H]1c1ccc(F)cc1)c1cc(C(F)(F)F)cc(C(F)(F)F)c1
inactive: Potency [1] | Potency [2] | Potency [3] | Potency [4]

CC/C=C/CCO
inactive: Potency [1] | Potency [2] | Potency [3] | Potency [4]

O=C(Cl)c1ccc(C(=O)Cl)cc1
inactive: Potency [1] | Potency [2] | Potency [3] | Potency [4]

CCCOCCO
inactive: Potency [1] | Potency [2] | Potency [3] | Potency [4]

O=C(Nc1ccccc1)Nc1ccccc1
inactive: Potency [1] | Potency [2] | Potency [3] | Potency [4]

CC1=NN(c2ccc(C(=O)O)cc2)C(=O)C1
inactive: Potency [1] | Potency [2] | Potency [3] | Potency [4]
